We go through 93 compounds from PubChem BioAssay AID1892 (NMMLSC, 2009).

In all, about 5,900 compounds went through this assay and about 140 (2.4%) were called active. Shown is part of a subset that was picked to be rich in actives. Unmarked numbers belong to inactive results. No stated cut-off is given here; in the data, active means binding response below about 16% or above about 210%; inactive means in between.

The target of this assay is Mitogen-activated protein kinase kinase kinase 2 (Homo sapiens) (UniProt Q9Y2U5). Put plainly: modulators of MEK5 binding to wildtype MEKK2, confirmation, biochemical, single concentration, multiplex bead flow cytometry (AID 1892). Particulars: Alexa488-MEK5 binding to MEKK2 WT, at 10 µM, actives lie on both sides.
For `CC(C)C(=O)N1c2ccccc2NC2=C(C(=O)CCC2)C1c1ccc(N(C)C)cc1` (stereo not drawn), the binding response (% of control) was 116%.
Under `C=CCn1c(P(C)(=O)O)nc2ccccc21` stands 95%; under `Cc1nn(-c2ccccc2)c(C)c1NC(=O)CCl`, 95%; under `COc1cccc(/C=N\NC(=O)C2=NNC(=O)C2C)c1O` (stereo not drawn), 100%.
For the compound `CCN1CCN(c2ccc(S(=O)(=O)N3CCCCC3)cc2NC(=O)Cc2c(Cl)cccc2Cl)CC1`, the binding response (% of control) was 125%.
Turning to `N=C(N)SCc1cccc2ccccc12`, the binding response (% of control) is 105%.
With `CC1(C)Cc2cccc(OCC(=O)N3CCN(c4ccc([N+](=O)[O-])cc4)CC3)c2O1` the figure was 99%.
In the case of `CN(C)CCCN(C(=O)c1ccc(S(=O)(=O)N2CCCc3ccccc32)cc1)c1nc2ccc(F)cc2s1`, the binding response (% of control) is 198%.
With `CCOC(=O)Cc1csc(NC(=O)CSc2nc(C)cc(=O)[nH]2)n1` the figure was 92%; with `O=C(CN1C(=O)c2cccnc2Oc2ccc(Cl)cc21)Nc1ccc(F)cc1`, 99%.
For the compound `Cn1c(=NC(=O)CSCC(=O)N2CCOCC2)sc2ccccc21`, the binding response (% of control) was 90%.
Turning to `COc1cc(/C=C2\SC(=S)N(Nc3ncc(C(F)(F)F)cc3Cl)C2=O)cc(OC)c1OC`, the binding response (% of control) is 74%.
For `CC1CCN(C2=NC(=O)/C(=C/c3cn[nH]c3-c3ccccc3)S2)CC1`, the binding response (% of control) is 94%.
With `CC(C)c1ccc(C(=O)NCCCc2ccccc2)cc1` the figure was 94%; with `COCCN1C=C2C(=O)C(C)(OC(=O)C3CCCC3)C(=O)C=C2C=C1c1ccsc1` (stereo not drawn), 96%.
With `CCc1ccc2nc(Nc3ncc(C(C)=O)c(C)n3)nc(C)c2c1` the figure was 103%; with `N/C(=N\OS(=O)(=O)c1cccc([N+](=O)[O-])c1)c1ccncc1`, 103%; with `CCOc1ccc(NC(=O)Nc2cc(C)ccc2OC)cc1`, 106%.
Under `CCc1nnc(NC(=O)c2sc3nc(C)cc(COC)c3c2N)s1` stands 107%.
As for `COc1cc(C)nc(N2CCCC(C(=O)NCC(C)C)C2)n1` (stereo not drawn), the binding response (% of control) was 97%.
Under `Cc1ccc(S(=O)(=O)NC(=O)N2CCCC(C)(C)C2)cc1` stands 101%.
Under `C=CCn1c(=S)sc2c(=O)[nH]c(C)nc21` stands 106%; under `O=C(OCc1cc(Cl)ccc1OC(F)F)c1cccnc1`, 95%; under `CCn1cc(CN2CCC(C(=O)Nc3cccc(-c4cccc(Cl)c4)c3)CC2)cn1`, 182%.
With `Cc1c(C#N)c2ncn(CC#N)c(=O)c2n1-c1ccccc1` the figure was 99%; with `CCCn1c(=N)n(CC(=O)c2ccc(Cl)c(Cl)c2)c2ccccc21`, 144%.
On to `CC(C)CC(=O)N1CCN(Cc2ccccc2Br)CC1`, for which the binding response (% of control) was 105%.
Under `COc1ccc(C(=O)NCC(=O)N/N=C/c2ccc([N+](=O)[O-])o2)cc1OC` stands 92%; under `CN(C)CCCN(C(=O)COc1ccccc1)c1nc2c(Cl)cccc2s1`, 133%; under `Cc1ccccc1OCC(=O)Nc1ccc(N2CCN(C(=O)C(C)C)CC2)c(Cl)c1`, 93%.
With `Cc1nn(-c2ccccc2)c(NC(=O)c2cccs2)c(-c2ccc(Cl)cc2)c1=O` the figure was 101%; with `O=C(COC(=O)CNC(=O)c1ccco1)Nc1ccc(F)cc1`, 98%.
With `CCOC(=O)C(NS(=O)(=O)c1ccc(C)cc1)(C(F)(F)F)P(=O)(OCC(C)C)OCC(C)C` (stereo not drawn) the figure was 90%; with `C/C(=N\NC(=O)CNC(=O)C(c1ccccc1)c1ccccc1)c1ccc(C)cc1`, 106%.
In the case of `Cc1cccc(/C=N/NC(=O)CNc2cccc3ccccc23)n1`, the binding response (% of control) was 103%.
Under `CCC(=C/c1sc2ccc3ccccc3c2[n+]1C)/C=C1\Sc2ccc3ccccc3c2N1C` stands 13% [inhibitor] (active); under `Cc1cc(C)nc(-n2ncc3c2CC(c2ccc(C(C)C)cc2)CC3=O)n1` (stereo not drawn), 102%; under `Cc1ccc(CNC(=O)Cn2c(=O)c3sccc3n(Cc3cccc([N+](=O)[O-])c3)c2=O)cc1`, 103%.
With `N#C/C(=C\C1=C(N2CCOCC2)C(=C\c2ccccc2)/CC1)C(=O)Nc1ccccc1F` the figure was 10% [inhibitor] (active).
For the compound `COc1ccccc1OCCNCC(O)COc1cccc2[nH]c3ccccc3c12` (stereo not drawn), the binding response (% of control) was 159%.
With `O=C(Nc1ccn(Cc2ccccc2)n1)c1cccc(F)c1` the figure was 105%; with `CC(=O)Nc1ccc(N2CCOCC2)c(C(=O)Nc2cccc(C)c2)c1`, 102%; with `COc1ccccc1N=C(C)C1=C(O)COC1=O`, 106%.
With `COc1ccc(S(=O)(=O)N2CN(CCc3ccc(OC)c(OC)c3)c3nc4ccccc4nc32)cc1` the figure was 96%; with `CCc1ccc(-c2nn(-c3ccccc3)cc2CSC(=N)N)cc1`, 210% (active); with `CC(C)(C)NC(=O)Cn1cnc([N+](=O)[O-])n1`, 96%.
Regarding `NC(N)=N/N=C/c1ccc(OCc2ccc(Cl)cc2Cl)cc1`, the binding response (% of control) is 234% (active).
`O=C(NCCC1=CCCCC1)c1ccc(Cl)c([N+](=O)[O-])c1`: the binding response (% of control) is 105%.
As to `CCOC(=O)N1CCN(CC(=O)n2c(C)c(C)c3ccccc32)CC1`, the binding response (% of control) is 93%.
Under `CN(C)CCCNC(=O)c1cc(C(=O)Cc2ccc(Cl)cc2)c[nH]1` stands 106%.
Under `O=C(OCC1O[C@@H](OC(=O)c2cc(O)c(O)c(O)c2)[C@@H](OC(=O)c2cc(O)c(O)c(O)c2)[C@@H](OC(=O)c2cc(O)c(O)c(O)c2)[C@@H]1OC(=O)c1cc(O)c(O)c(O)c1)c1cc(O)c(O)c(O)c1` (stereo partly drawn) stands -1% [inhibitor] (active); under `O=C(Cc1cccc2ccccc12)Nc1ccc2oc(-c3ccccc3)nc2c1`, 115%.
Turning to `O=C(O)CC(Cc1ccccc1)C(=O)Nc1ccc([N+](=O)[O-])cc1` (stereo not drawn), the binding response (% of control) was 96%.
Under `C#CCOCCOCCOCCNc1nc(N2CCN(C(=O)C([C@@H](C)CC)n3cc(C(N)COC(=O)C(F)(F)F)nn3)CC2)nc(N2CCN(C(=O)[C@H](CCCCN)n3cc(C(N)CC(C)C)nn3)CC2)n1` (stereo partly drawn) stands 191%.
In the case of `O=C(CSc1ccc(-c2ccc(F)cc2)nn1)Nc1ccc2c(c1)OCCO2`, the binding response (% of control) is 105%.
With `Cn1c(SCc2nc3ccccc3s2)nnc1-c1ccc2c(c1)OCO2`, the binding response (% of control) is 102%.
For `COc1ccc(CC(=O)N2N=C(C)CC2(O)C(F)(F)F)cc1` (stereo not drawn), the binding response (% of control) is 96%.
With `COc1ccc(SC[C@H](Cc2ccccc2)N2CCN(CCc3ccccc3)CCC2=O)cc1` the figure was 129%; with `Cc1c(-c2ccccc2)cn2c1-c1ccc(C)n1CC2`, 93%.
Regarding `Cc1cccc(CN2CCC(CNC(=O)Nc3ccc(F)c(Cl)c3)CC2)c1`, the binding response (% of control) was 126%.
`O=c1[nH]c(=S)[nH]c2[nH]c(=S)[nH]c12`: the binding response (% of control) was 101%.
In the case of `CCN1CCN(CCNC(=O)c2ccc(/C=C3/Sc4ccccc4N(Cc4cccc(C)c4)C3=O)cc2)CC1`, the binding response (% of control) was 236% (active).
With `O=C(O)C1CCN(c2ccc([N+](=O)[O-])cc2[N+](=O)[O-])CC1` the figure was 103%; with `Cn1c(C(=O)NCCCN2CCCCC2)cc2sccc21`, 119%.
With `CCOC(=O)/C(C#N)=C/c1ccc(OCC(=O)Nc2ccccc2)c(OC)c1` the figure was 103%; with `CCCCOC(=O)c1ccc(N2C(=O)CC(N3CCN(C/C=C/c4ccccc4)CC3)C2=O)cc1` (stereo not drawn), 124%.
For `CCOc1nnc(C)c2c(C)n(-c3cccc(Cl)c3)nc12`, the binding response (% of control) is 86%.
Under `O=C(O)/C=C\C(=O)Nc1ccc(OCc2ccccc2)cc1` stands 102%.
Take `COc1cc(-c2nc(-c3ccncc3)no2)cc(OC)c1OC`: the binding response (% of control) was 104%.
With `Cc1c(S(=O)(=O)NCc2ccccc2)c(=O)n(C)c(=O)n1C` the figure was 102%; with `Cc1ccc(NC(=S)N(CCCN2CCCC2)Cc2cccn2Cc2ccc(Cl)cc2)cc1`, 160%; with `O=C(c1ccc(Br)o1)N(c1ccccn1)C1CCCCC1`, 101%.
On to `O=C1NCC(=O)N(Cc2ccccc2)/C1=C/c1ccccc1`, for which the binding response (% of control) is 75%.
With `Cn1ccc(=Nc2ccc(NC(=O)c3ccc(N=c4ccn(C)c5ccc([N+](=O)[O-])cc45)cc3)cc2)cc1`, the binding response (% of control) is 152%.
With `COc1ccc(-c2[nH]ncc2CN(C)Cc2c(C)n[nH]c2C)c(OC)c1` the figure was 108%; with `O=C(NCCCN1CCCCCC1)c1ccc(N2CCCC2=O)cc1`, 156%; with `C=CCN1C=C2C(=O)C(C)(OC(=O)CCc3ccccc3)C(=O)C=C2C=C1c1ccc(C#N)cc1` (stereo not drawn), 98%.
As for `Cc1ccccc1C(=O)NNC(=O)CN1C(=O)c2ccccc2C1=O`, the binding response (% of control) was 92%.
Under `Cc1ccccc1CCN(CC(=O)NC1CCCCC1)C(=O)c1csnn1` stands 96%.
With `COc1cc(-c2nnc(Cn3cc(C(F)(F)F)ccc3=O)o2)cc(OC)c1OC` the figure was 103%; with `Cc1ccc(N2C(=O)CC(N3CCSCC3)C2=O)c(C)c1` (stereo not drawn), 103%.
With `CCOC(=O)CN(C)S(=O)(=O)c1ccc(-c2cc(C(=O)OC)sc2C(F)(F)F)cc1`, the binding response (% of control) was 101%.
With `O=C(Nc1cccnc1)c1cc(Cl)ccc1Cl` the figure was 109%; with `C[N+](C)(C)CCNC(=O)c1c(O)c2c([nH]c1=O)CCCC2`, 101%; with `CN1C(=O)/C(=C\c2ccc(-c3ccccc3)o2)SC1=S`, 23%.
With `CC(C)CC(=O)NC(=S)NCc1ccccc1` the figure was 98%; with `O=C(c1ccco1)N1CCN(c2cccc(Cl)c2)CC1`, 93%.
In the case of `CCOc1cc(C2C(C(=O)OC)=CN(C3CCCC3)C=C2C(=O)OC)cc(Br)c1O`, the binding response (% of control) is 108%.
With `Cc1ccc(S(=O)(=O)/N=S(\C)C(C)C)cc1` (stereo not drawn) the figure was 101%.
Under `COCC(C)NC(=O)COc1nncc2ccccc12` (stereo not drawn) stands 96%.
With `FC(F)(F)c1cccc(N/N=C/c2ccccc2)c1` the figure was 151%.
In the case of `CCOC(=O)c1cc2occc2n1CC(=O)N1CCN(C(=O)c2ccco2)CC1`, the binding response (% of control) is 92%.
With `COc1cc(NC(=S)NCc2ccco2)c(OC)cc1Cl` the figure was 108%.
